The values below come from ChEMBL document CHEMBL3988442, “University of Dundee, Small-Polar-MMV Screening Library” (2021).

For assay [1], the target named is T1, Aspartate--tRNA(Asp/Asn) ligase (Mycobacterium tuberculosis (strain ATCC 25618 / H37Rv)) (UniProt P9WFW3). Further: in the data most compounds retested in dose-response had high values.
T1 sequence (whole entry): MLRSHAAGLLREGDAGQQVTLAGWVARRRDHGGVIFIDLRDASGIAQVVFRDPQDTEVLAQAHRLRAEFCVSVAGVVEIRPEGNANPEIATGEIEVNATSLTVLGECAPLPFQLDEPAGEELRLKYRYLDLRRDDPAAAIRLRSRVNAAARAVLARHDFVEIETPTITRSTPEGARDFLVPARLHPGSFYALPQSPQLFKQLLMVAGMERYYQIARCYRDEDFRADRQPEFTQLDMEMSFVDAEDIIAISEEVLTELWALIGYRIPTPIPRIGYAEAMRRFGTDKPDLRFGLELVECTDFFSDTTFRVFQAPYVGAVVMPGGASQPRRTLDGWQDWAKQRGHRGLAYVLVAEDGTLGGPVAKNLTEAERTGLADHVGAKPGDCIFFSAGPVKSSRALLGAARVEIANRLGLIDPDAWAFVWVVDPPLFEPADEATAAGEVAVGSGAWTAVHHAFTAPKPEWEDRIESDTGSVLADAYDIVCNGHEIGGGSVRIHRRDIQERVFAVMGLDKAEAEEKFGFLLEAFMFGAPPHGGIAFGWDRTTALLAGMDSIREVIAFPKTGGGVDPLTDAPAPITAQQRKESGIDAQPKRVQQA
The assay can be described thus: Assay for Asp RNA synthetase-1 from Mycobacterium tuberculosis. It is filed as functional. The arrangement: scale not given: direction of the effect not stated beside the values. The note with it: 30 µM.

Assay [2] has as its target Shiga toxin 2 (Escherichia coli O157:H7) (UniProt P09385+P09386). The assay can be described thus: E. coli 0.157:H7 Shiga Toxin SOP - stx2 screening assay. Format: functional. The arrangement: scale not given: direction of the effect not stated beside the values. The conditions noted are these: 30 µM.

Consider `Cc1cc(CN2CCN(C(=O)Nc3cccnc3)CC2)on1`, for which the Percent Effect is -2.97% in assay [1] and 26.4% in assay [2].
The like results for `Cc1noc(Cl)c1CCC(=O)N1CCCCC1Cn1cccn1` (stereo not drawn) were, in that order, 1.35% and -6.37%.
`CN(Cc1cn2c(n1)CN(C(=O)CC1CC1)CC2)Cc1ccco1`: the figures for the Percent Effect in assay [1] and in assay [2] were -0.868% and -5.93%, respectively.
The like results for `O=C(NCC1CC1)[C@H]1C[C@H]2OCC[C@H]2N(CCc2ccccc2)C1` were, in that order, 3.44% and 2.56%.
In the case of `CSc1nccn1-c1cccc(C(=O)NCc2nnc(C)n2C)c1`, the Percent Effect came to 4.52% in assay [1] and 19.7% in assay [2].
The like results for `COc1cc2cc(C(=O)N[C@@H](C)C(=O)O)n(C)c2c(OC)c1OC` were, in that order, -3.11% and -30.8%.
The like results for `CC(NC(=O)NCCCN(C)S(C)(=O)=O)c1cccc(Cl)c1` (stereo not drawn) were, in that order, 1.12% and -9.29%.
The like results for `CC(C)N(C)Cc1cnc2n1CCN(C(=O)NC1CCCC1)C2` were, in that order, -1.4% and -28.1%.
Regarding `CC(C)Nc1nc(N2CCOCC2)nc2c1CN(CC(=O)N(C)C)CC2`, the Percent Effect is 12.1% in assay [1] and -23.6% in assay [2].
The like results for `Cc1nc(C)n(CC2CN(c3ncnc4[nH]ccc34)CCO2)n1` (stereo not drawn) were, in that order, 0.364% and -9.54%.
The like results for `CC(C)n1c(=O)nc2n1C(=O)N(c1ccccc1)C2` were, in that order, 2.04% and 0.0543%.
The like results for `COCCN1C(=O)CC(N2CCN(c3ccc(F)cc3)CC2)C1=O` (stereo not drawn) were, in that order, 1.23% and -24.6%.
For `Cn1c(Cn2cccn2)nnc1C1CCCN(c2ccncc2F)C1` (stereo not drawn), the values for the Percent Effect in assay [1] and in assay [2] were -0.254% and -2.56%, respectively.
Consider `CC(=O)NCCc1ccc(C(=O)N2CCCC2c2cnn(C)c2)cc1` (stereo not drawn), for which the Percent Effect in assay [1] is 3.04%; in assay [2], 21.3%.
The like results for `CC(=O)N1CC(=O)N(c2ccccc2)CC12CCN(Cc1cccs1)C2` (stereo not drawn) were, in that order, 2.3% and -33.9%.
The like results for `O=S(=O)(c1ccccc1)N1CCN(CCn2ccnc2)CC1` were, in that order, -3.1% and 2.08%.
The like results for `CCOCC1CC2(CCN(Cc3ccccn3)CC2)CO1` (stereo not drawn) were, in that order, 0.869% and -0.96%.
For `CN(C)C1CCN(C(=O)NCc2ccc(Cn3cncn3)cc2)CC1`, the Percent Effect was -3.07% in assay [1] and -19.9% in assay [2].
The like results for `CS(=O)(=O)N1CCN(C(=O)Cn2ccc3c(Cl)cccc32)CC1` were, in that order, -0.673% and -16.5%.
